A selection: hits, their analogues and other compounds. The true share with any hit is near 10%.
JMJD2A Tudor inh: JMJD2A Tudor domain (human) inhibition; Potency, µM (doses to about 114 µM), inactives show at the highest dose activity change, negative = inhibition, usual class: inhibitors; AlphaScreen JMJD2A-Tudor / H3K4me3 peptide binding; AID 504339; O75164; hit rate 4.4% among 390,000; note: potency is the fitted concentration of half-maximal effect; % is set by controls: 0 for no effect and ±100 for the full control effect; nearly all actives have a fitted effect of over 50% in size
Six1-Eya2 blk: inhibitors of human Six1/Eya2 interaction; Q15475+O00167; AlphaScreen GST-Six1/His-Eya2 binding, biochemical; active compounds read low; activity change, % (concentration not given with the values); hit rate 0.56% among 360,000; in the data active = activity change below about -65%; inconclusive = mostly about -30% to -63%; note: % is set by controls: 0 for no effect and ±100 for the full control effect
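GST-Six1 + His-Eya2 (5X stock: 250/500 nM); Tris pH 8.0, 300 mM NaCl, 0.05% BSA, 0.02% Tween 20; GSH donor/Ni acceptor beads; 1 h 37 °C dark; AlphaScreen readout.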
CtBP-E1A blk: blocks the CtBP interaction with E1A. AlphaScreen GST-E1A/His-CtBP binding, 1536-well; active compounds read low. activity change, % (no concentration beside the values). hit rate 0.49% among 340,000; in the data active = activity change below about -65%; inconclusive = mostly about -30% to -63%; note: % is set by controls: 0 for no effect and ±100 for the full control effect
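GST-E1A and His-tagged CtBP (125 nM each as 5X stock) were preincubated with pin-transferred compound for 2 h at 37 °C in the dark, then glutathione donor and nickel acceptor beads were added for 1 h before AlphaScreen reading.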
G9a block: inhibitors of human histone lysine methyltransferase G9a; Q96KQ7; G9a H3K9 monomethylation, AlphaScreen, 2 h; Potency, µM (highest dose often 102 µM), for the others: at the highest dose activity, negative = inhibition, actives largely listed as inhibitors; hit rate 8.8% among 350,000; note: potency is the fitted concentration of half-maximal effect; % is set by controls: 0 for no effect and ±100 for the full control effect; nearly all actives have a fitted effect of over 75% in size
Target sequence (Q96KQ7 913-1193 limits assumed): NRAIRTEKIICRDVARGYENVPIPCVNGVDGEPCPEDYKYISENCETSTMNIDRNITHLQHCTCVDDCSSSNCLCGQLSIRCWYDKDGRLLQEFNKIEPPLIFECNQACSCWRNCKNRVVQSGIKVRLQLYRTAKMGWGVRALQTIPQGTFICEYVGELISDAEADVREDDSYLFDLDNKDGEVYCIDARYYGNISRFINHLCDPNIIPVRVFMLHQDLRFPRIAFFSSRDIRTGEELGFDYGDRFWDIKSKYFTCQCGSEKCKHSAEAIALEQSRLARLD
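Using a bead-based AlphaScreen, monomethylated H3K9 product from 2 h room-temperature reactions (G9a 20 nM, peptide 500 nM, SAM 20 uM) was detected with 0.5 ug/mL rabbit anti-H3K9me1 antibody.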
HP1b binding inh: inhibitors of HP1-beta chromodomain binding to methylated histone tails | AID 540317 | AlphaScreen HP1-beta / biotin-H3K9me3 peptide binding | hit rate 0.56% among 390,000 | P83916 | Potency, µM (titrated, usually from 114 µM), without a hit: at the highest dose activity change, negative = inhibition, hits mostly inhibitors; note: potency is the fitted concentration of half-maximal effect; nearly all actives have a fitted effect of over 70% in size
Target sequence (P83916 whole entry, looked up): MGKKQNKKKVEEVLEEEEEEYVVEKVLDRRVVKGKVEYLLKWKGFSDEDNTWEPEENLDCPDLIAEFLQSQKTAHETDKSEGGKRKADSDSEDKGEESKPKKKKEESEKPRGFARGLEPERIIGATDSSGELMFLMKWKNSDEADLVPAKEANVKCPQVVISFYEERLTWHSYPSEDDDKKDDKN
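Compound inhibition of the preformed complex between 50 nM HP1-beta and 50 nM biotinylated H3K9me3 peptide was read by AlphaScreen. Buffer was PBS pH 7.4 with 0.01% Tween-20. Incubations ran 30 min at room temperature, with 10 ug/mL donor/acceptor beads.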
BAZ2B inh: BAZ2B (human) inhibition | AlphaScreen BAZ2B-H3K14Ac peptide displacement | Q9UIF8 | hit rate 4.4% among 360,000 | Potency, µM (series often up to 114 µM), inactives show at the top dose activity change, negative = inhibition, usual class: inhibitors; note: potency is the fitted concentration of half-maximal effect; % is set by controls: 0 for no effect and ±100 for the full control effect; nearly all actives have a fitted effect of over 60% in size
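Inhibition is scored as reduced AlphaScreen emission. The BAZ2B/b-H3(5-23)K14Ac complex (50 nM each) in PBS pH 7.4, 0.01% Tween-20 meets compound (up to 110 uM) for 30 min at RT before bead addition.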
* marks the source's active call; other numbers are inactive results; ? = inconclusive; nt = not tested or not shown; [ ] = another dose, or the depositor's remark. Unless noted, calls come from the whole dose curve; as a rule, active = well fitted inhibition curve with a large enough effect; inconclusive = small, poorly fitted or top-dose-only effect; inactive = no such curve, though single readings can be large or run the other way.

SMILES	JMJD2A Tudor inh	Six1-Eya2 blk	CtBP-E1A blk	G9a block	HP1b binding inh	BAZ2B inh
C=CCN(CC=C)Cc1c(O)ccc2c1oc(=O)c1ccccc12	8.91µM*	-13.7	-8.5	nt	?	nt
O=C(Cc1ccccc1)Nc1nc2ccccc2s1	-23.3%[11.4 µM]	2.2	7.5	-0.3%[59 µM]	51.4%	2.0%
COCCn1c(-c2ccc(-c3ccc([N+](=O)[O-])cc3Br)o2)nc2c1c(=O)[nH]c(=O)n2CC(C)C	-20.3%	1.3	2.9	35.5µM*	20.9%	-29.4%
CCCn1nnc(NC(=S)NC(=O)c2ccc(-c3ccc(Br)cc3)o2)n1	-28.5%	1.6	-3.5	?	17.0%	-13.5%
C/C=C\C=C/C(=O)Nc1cccc(C2=NOC3(C2)C[C@@H](C(N)=O)N(C(=O)COc2ccc(Cl)cc2)C3)c1 (stereo not given in full)	70.8µM*	-5.4	-7.0	?	?	?
CC(C)(C)c1cc(-c2n[nH]c(=S)n2-c2ccc(Cl)cc2)n[nH]1	39.8µM*	-8.7	-0.5	?	-12.2%	?
COc1ccc(N2CCN(C(=O)c3oc4ccccc4c3NC(=O)Cc3ccc(OC)c(OC)c3)CC2)cc1	?	?	-25.5	28.2µM*	4.4%	?
C=C(C)C(=O)Nc1cccc(C2=NOC3(C2)C[C@@H](C(N)=O)N(C(=O)CCCCC)C3)c1 (stereo not given in full)	1.78µM*	-27.8	5.3	?	1.58µM*	1.41µM*
CCCNC(=O)c1ccccc1NC(=O)c1nsc2ccccc12	-12.3%	nt	nt	-0.9%[59 µM]	36.6%[57 µM]	1.6%
CC(=O)Nc1ccc(S(=O)(=O)N2CCCC2)cc1	2.0%	-4.2	nt	56.0%	41.1%	-0.8%
Cc1ccc(C(=O)N2CCN(c3cnn(C)c(=O)c3Cl)CC2)cc1	-7.0%	2.0	0.0	-24.0%	30.5%	-11.4%
CSc1ccc(S(=O)(=O)N2CCN(Cc3ccc4c(c3)OCO4)CC2)cc1	-11.3%	-21.3	-10.0	79.4µM*	44.2%	-6.2%
O=C(NC(=S)NCCCN1CCOCC1)c1ccco1	-7.6%	5.2	3.0	39.8µM*	23.8%	-17.7%
CCC(Oc1ccccc1)C(=O)NCCOC (stereo not given)	-2.2%	8.3	6.5	17.8%[59 µM]	11.0%	7.0%
COc1ccc(S(=O)(=O)c2c(O)c3ccc(C(=O)Nc4ccccc4Cl)cc3[nH]c2=O)cc1	?	-13.3	-20.8	18.2%[59 µM]	49.2%	-1.6%
COc1ccc(/C=N/N2CCN(C3c4ccccc4-c4ccccc43)CC2)cc1O	?	-27.8	-4.1	?	?	35.5µM*
CCOc1ccccc1NC(=O)CCc1c(C)nn(-c2ccc(N3CCOCC3)nn2)c1C	-16.3%	nt	nt	1.0%[59 µM]	39.2%	-5.9%
Cn1c(N)c(C(=O)COC(=O)c2cncc(Br)c2)c(=O)n(C)c1=O	-24.4%	-2.0	1.1	50.1µM*	28.0%	-24.2%
CN(C)c1ccc(C(CN)c2c[nH]c3ccccc23)cc1 (stereo not given)	35.5µM*	?	-4.8	31.6µM*	?	11.2µM*
Cc1cccc(-n2c(SCC(=O)N3CC(=O)Nc4ccccc43)nc3ccccc3c2=O)c1C	-24.1%	-2.0	nt	44.7µM*	18.1%	1.3%
CC[n+]1c(/C=C/Nc2ccccc2)sc2ccccc21	-17.6%	-1.8	-7.2	7.94µM*	19.5%	-5.7%
CC1CCc2sc(C(=O)N3CCN(c4ncccn4)CC3)cc2C1 (stereo not given)	-13.2%	-1.4	3.2	nt	19.3%	nt
OCCCn1c(-c2ccccc2)csc1=Nc1ccccc1	?	-19.1	-14.8	22.4µM*	?	56.2µM*
COc1ccc(C(C)=O)cc1CSc1nc2cc(C(=O)O)ccc2c(=O)n1Cc1ccccc1	-31.2%	10.7	-9.5	?	14.9%	50.1µM*
CC(C)(C)OC(=O)N1CCC(c2cc(=O)n3[nH]cc(C(=O)NC4CCCC4)c3n2)CC1	-16.6%	10.4	-16.2	56.2µM*	40.6%	-1.0%
C/C(=N\NC(=O)C1CC1)c1ccc(Cl)c(Cl)c1	-8.4%	4.7	-5.4	6.4%	25.4%	4.8%
O=C(NCc1ccccc1F)C12CC3CC(CC(C3)C1)C2	-12.7%	9.4	-21.5	nt	15.2%	nt
